ELG1 repair inh: qHTS screen for small molecules that inhibit ELG1-dependent DNA repair in human embryonic kidney (HEK293T) cells expressing luciferase-tagged ELG1. HEK293T ELG1-luciferase reporter, luminescence, 16 h; DNA damage induced by 5-fluorouridine. Potency, µM (series often up to 46.1 µM), inactives show top-dose activity change, negative = inhibition, most hits filed as inhibitors. 330,000 tested, 2.3% active. AID 504467, 2011; further: on the % scale 0 is the no-effect control and ±100 the full control effect; nearly all actives have a fitted effect of over 55% in size
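In this reporter screen, reduction of luminescence relative to DMSO vehicle indicated activity. Compounds and 5-fluorouridine were added together to 2,000 cells per well, incubated for 16 hr at 37 °C, then developed with ONE-Glo.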
MCF10A rerep: A quantitative high throughput screen for small molecules that induce DNA re-replication in MCF 10a normal breast cells. MCF 10A DNA re-replication, Hoechst nuclear intensity, 48 h. Potency, µM (series often up to 46.1 µM), for the others: at the top dose activity, positive = re-replication, usual class: activators. 350,000 tested, 2.9% active; further: % of control where 0% means no effect; nearly all actives have a fitted effect of over 50% in size
KB-3-1 cytotox: qHTS assay for MDR1-selective chemotherapeutics: Primary screen using the parental adenocarcinoma cell KB-3-1. KB-3-1 viability, CellTiter-Glo ATP luminescence, 72 h. Potency, µM (titrated, usually from 46.1 µM), most hits filed as cytotoxic. 400,000 tested, 1.4% active. AID 1347075, 2019; further: on the % scale 0 is the no-effect control and ±100 the full control effect; nearly all actives have a fitted effect of over 60% in size
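Here the drug-naive KB-3-1 line serves as comparator for MDR sub-line selectivity; cells received compound titrations, 72 h at 37 °C, then CellTiter-Glo readout.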
KB-V1 MDR tox: qHTS assay for MDR1-selective chemotherapeutics: Primary screen using the drug-selected MDR subline cells KB-V1. KB-V1 MDR cells viability, CellTiter-Glo, 72 h. 400,000 tested, 3.4% active. AID 1347076, 2019. Potency, µM (series often up to 46.1 µM), actives largely listed as cytotoxic; further: on the % scale 0 is the no-effect control and ±100 the full control effect; nearly all actives have a fitted effect of over 60% in size
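qHTS viability screen in drug-selected KB-V1 MDR cells: 72 h compound treatment at 37 degrees C, ATP luminescence end point.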
SW480 rerep: A quantitative high throughput screen for small molecules that induce DNA re-replication in SW480 colon adenocarcinoma cells. Potency, µM (doses to about 46.1 µM), for the others: at the highest dose re-replication activation, usual class: activators. SW480 DNA re-replication, Hoechst DNA content imaging, 48 h. 340,000 tested, 1.8% active; further: % of control where 0% means no effect; nearly all actives have a fitted effect of over 55% in size
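SW480 cells exposed to compounds for 48 hr at 37 C, 5% CO2, then Hoechst-stained 40 min. Nuclear DNA content imaged by fluorescence scanning (405 nm excitation, 500-530 nm emission); re-replication scored as increased high-intensity nuclei.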
The depositor's hits bear a star; i = inactive; ? = inconclusive; . = no result given; [ ] = another dose, or the depositor's remark. Sampled rows, rich in hits. Any-hit rate of the full collection: about 8.2%. The call rests on the fitted dose curve; in most records, active means well fitted curve in the direction sought with a large enough effect; inconclusive means small, poorly fitted or top-dose-only effect, or another doubt; inactive means no such curve, though single readings can be large; an effect the other way counts as inactive or inconclusive. Potency means the concentration at half of the fitted maximal effect.

SMILES	ELG1 repair inh	MCF10A rerep	KB-3-1 cytotox	KB-V1 MDR tox	SW480 rerep
O=C1c2ccccc2NC(c2ccc(Br)s2)N1O (centres undefined)	.	23µM*	?	?	23%
COCCNCc1ccc(C(C)C)cc1	?	1%	i	i	-1%
Cc1ccc(NC(=O)CN2CCCN(S(=O)(=O)c3ccc(Br)s3)CC2)cc1	?	24%	i	4.6µM*	4%
O=C(Nc1ccc(Oc2ccccc2)cc1)c1csc([C@H]2C[C@H](O)[C@@H](CO)O2)n1	.	.	i	i	.
Cc1ccc(OCCN2C(=O)c3ccccc3C2=O)cc1	?	5%	i	i	1%
COc1cc(S(=O)(=O)Nc2c(C)cc(C)cc2C)ccc1Cl	2%	9%	i	18µM*	3%
O=C(O)COc1ccc2c(c1)O/C(=C\c1cccs1)C2=O	15%	?	i	i	16µM*
Cc1ccc(Nc2nc(-c3c(C)nc4ccccn34)cs2)cc1	?	?	0.021µM*	0.16µM*	?
C[C@H](NC(=O)[C@@H]1CCCN1C(=O)[C@@H]1CCCN1C(=O)c1cccs1)c1ccccc1	.	.	i	i	.
O=Cc1ccc2c(c1)OCCOCCOCCOCCO2	.	.	i	i	.
C[C@@H]1CN([C@@H](C)CO)C(=O)Cc2cc(NS(=O)(=O)c3cn(C)cn3)ccc2O[C@@H]1CN(C)C(=O)Nc1ccccc1	17%	5%	i	i	-11%[9.22 µM]
N#Cc1c(-c2ccccc2)cc(-c2ccc3c(c2)OCO3)[nH]c1=O	-4%	?	i	?	18µM*
COc1cccc(C(=O)Nc2sc3c(c2C(=O)O)CCCC3)c1	?	10%	18µM*	?	-1%
CCOC(=O)c1sc2nc(C3CC3)cc(-c3ccc(OC)cc3)c2c1N	?	3.7µM*	i	i	6.5µM*
C=CCn1c(SCC(=O)NCc2ccccc2)nnc1C1CCCCC1	-7%	29%	i	?	0%
O=C(Nc1ccccc1C(=O)Nc1nccs1)c1ccccc1	.	.	i	i	.
COC(=O)[C@@]1(Cc2ccc(F)cc2)[C@H]2c3cc(C(=O)N(C)C)n(CC4CC4)c3C[C@H]2CN1C(=O)c1ccccc1	.	.	?	i	.
N#CCC(=O)N/N=C/c1cn(Cc2cccc3ccccc23)c2ccccc12	-30%	5.2µM*	?	i	15µM*
CCOC(=O)c1sc2c(c1C)C(c1cccs1)C1=C(CCCC1=O)N2 (centres undefined)	?	9.2µM*	?	i	?
Cc1c(Cl)sn(-c2ccc(Cl)cc2)c1=O	?	3.3µM*	16µM*	?	1.8µM*
CCc1ccc2[nH]c(=O)c(CN(CC3CCCO3)C(=S)NCc3ccco3)cc2c1 (centres undefined)	18µM*	?	i	i	7%
CCCS(=O)(=O)NC(=O)C1(C)CCN(C(=O)c2ccc(SC(F)(F)F)cc2)C1 (centres undefined)	.	.	i	i	.
Cc1ccc(C)c(NC(=O)CSc2ncc3c(n2)-c2cc(Cl)ccc2N(Cc2ccccc2F)S3(=O)=O)c1	.	.	i	i	.
CCCCSC1=N/C(=C/c2ccsc2)C(=O)N1c1ccccc1	-12%	?	i	16µM*	2%
COc1ccccc1-n1cnc2cc(NCc3ccco3)ccc21	?	2.1µM*	0.58µM*	2.6µM*	1.5µM*

Bioassay records (PubChem)
